Results taken from the supplement of paper PMC8975748.
Where a name gives a salt, the structure may show the parent alone. ± gives the standard deviation of the averaged measurements.

What follows are molecules tested on Saccharomyces cerevisiae BY4741 SeMeCo community (assay: mean cell size (pixel area) (pixels); higher = larger cells). Conditions: 10 µM; 24 h; SM minimal medium.
Summary of the method: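 A fluorescent Saccharomyces cerevisiae BY4741 community carrying four plasmids was used, with each plasmid complementing one auxotrophy and bearing a fluorescent marker. An overnight preculture at OD600 = 1.0 was diluted to OD600 = 0.3, and 70 µl went into 384-well plates acoustically predosed with drug (final 10 µM) in SM medium for 24 h. After paraformaldehyde fixation, cells were imaged by automated confocal microscopy and analysed in Harmony, giving the mean cell pixel area per well. Each value is the average of 3 replicates. Same SeMeCo high-content imaging drug screen: Selleck FDA-approved drugs at 10 µM, 24 h in SM medium, 384-well plates, 3 replicates.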

SMILES	mean cell size
Cc1cc(C)nc(O)n1.O=C(Nc1ccc([N+](=O)[O-])cc1)Nc1ccc([N+](=O)[O-])cc1 [Nicarbazin]	12.4 ± 0.18
CC1(C)CC[C@]2(C(=O)O)CC[C@]3(C)C(=CC[C@@H]4[C@@]5(C)CC[C@H](O)C(C)(C)[C@@H]5CC[C@]43C)[C@@H]2C1 [Oleanolic Acid]	12.4 ± 0.22
CCN1CC(CCN2CCOCC2)C(c2ccccc2)(c2ccccc2)C1=O (stereo not given) [Doxapram HCl]	12.5 ± 0.14
NC(=O)C(c1ccccc1)(c1ccccc1)[C@@H]1CCN(CCc2ccc3c(c2)CCO3)C1 [Darifenacin HBr]	12.4 ± 0.39
CNCC[C@H](Oc1cccc2ccccc12)c1cccs1 [Duloxetine HCl]	12.5 ± 0.21
CC1=C(C(=O)O)N2C(=O)[C@@H](NC(=O)[C@H](N)C3=CCC=CC3)[C@H]2SC1 [Cephradine monohydrate]	11.9 ± 0.16
Oc1ccc(C2CNCCc3c2cc(O)c(O)c3Cl)cc1 (stereo not given) [Fenoldopam mesylate]	12.9 ± 0.26
CCCc1nn(C)c2c(=O)[nH]c(-c3cc(S(=O)(=O)N4CCN(C)CC4)ccc3OCC)nc12 [Sildenafil Citrate]	12.4 ± 0.22
CO[C@@]1(NC(=O)C(C(=O)O)c2ccc(O)cc2)C(=O)N2C(C(=O)O)=C(CSc3nnnn3C)CO[C@@H]21 (stereo not given in full) [Latamoxef sodium]	12.7 ± 0.16
CC(C)Cc1ccc(C(C)C(=O)O)cc1 (stereo not given) [Ibuprofen Lysine]	13 ± 0.042
Cc1cc(O)cc(C)c1Cl [Chloroxylenol]	12.7 ± 0.17
COc1cccc(CCc2ccccc2OCC(CN(C)C)OC(=O)CCC(=O)O)c1 (stereo not given) [Sarpogrelate hydrochloride]	12.3 ± 0.35
CCC(C)n1ncn(-c2ccc(N3CCN(c4ccc(OCC5COC(Cn6cncn6)(c6ccc(Cl)cc6Cl)O5)cc4)CC3)cc2)c1=O (stereo not given) [Itraconazole]	11.93 ± 0.1
CO/N=C(\C(=O)N[C@@H]1C(=O)N2C(C(=O)O)=CCS[C@H]12)c1csc(N)n1 [Ceftizoxime sodium]	12.3 ± 0.25
CNCCCC1c2ccccc2C=Cc2ccccc21 [Protriptyline hydrochloride]	12.4 ± 0.15
C(=C\c1ccccc1)/CN1CCN(C(c2ccccc2)c2ccccc2)CC1 [Cinnarizine]	12.21 ± 0.081
CC1CCc2cc(F)cc3c(=O)c(C(=O)O)cn1c23 (stereo not given) [Flumequine]	12.3 ± 0.18
CN(C)CCC=C1c2ccccc2C=Cc2ccccc21 [Cyclobenzaprine HCl]	12.59 ± 0.046
COc1ccccc1N1CCN(CCCNc2cc(=O)n(C)c(=O)n2C)CC1 [Urapidil HCl]	12.49 ± 0.088
CO/N=C(\C(=O)N[C@@H]1C(=O)N2C(C(=O)[O-])=C(C[N+]3(C)CCCC3)CS[C@H]12)c1csc(N)n1 [Cefepime Dihydrochloride Monohydrate]	12.4 ± 0.19

SMILES	mean cell size
CC(=O)O[C@H]1C[C@@]2(C)[C@@H](C[C@@H](O)[C@H]3[C@@]4(C)CC[C@@H](O)[C@@H](C)[C@@H]4CC[C@@]32C)/C1=C(\CCC=C(C)C)C(=O)O [Fusidate Sodium]	12.64 ± 0.067
CCCOc1ccc(C(=O)OCCN(CC)CC)cc1N [Proparacaine HCl]	12.56 ± 0.068
C#CCN[C@@H]1CCc2ccccc21 [Rasagiline Mesylate]	12.49 ± 0.065
CC[C@H]1OC(=O)[C@H](C)[C@@H](O[C@H]2C[C@@](C)(OC)[C@@H](O)[C@H](C)O2)[C@H](C)[C@@H](O[C@@H]2O[C@H](C)C[C@H](N(C)C)[C@H]2O)[C@](C)(O)C[C@@H](C)C(=O)[C@H](C)[C@@H](O)[C@]1(C)O [Erythromycin]	12.3 ± 0.15
C[C@@H](c1ncncc1F)[C@](O)(Cn1cncn1)c1ccc(F)cc1F [Voriconazole]	11.9 ± 0.18
O=C1c2c(O)ccc(O)c2C(=O)c2c(NCCNCCO)ccc(NCCNCCO)c21 [Mitoxantrone 2HCl]	12.9 ± 0.15
CN1[C@@H]2CC[C@H]1C[C@@H](OC(=O)c1c[nH]c3ccccc13)C2 [Tropisetron]	12.15 ± 0.079
O=C(O)CCNC(=O)c1ccccc1 [Betamipron]	12.6 ± 0.21
CN[C@H](CC(C)C)C(=O)N[C@H]1C(=O)N[C@@H](CC(N)=O)C(=O)N[C@H]2C(=O)N[C@H]3C(=O)N[C@H](C(=O)N[C@H](C(=O)O)c4cc(O)cc(O)c4-c4cc3ccc4O)[C@H](O)c3ccc(c(Cl)c3)Oc3cc2cc(c3O[C@@H]2O[C@H](CO)[C@@H](O)[C@H](O)[C@H]2O[C@H]2C[C@](C)(N)[C@H](O)[C@H](C)O2)Oc2ccc(cc2Cl)[C@H]1O [Vancomycin HCl]	12.1 ± 0.11
CO/N=C1\C[C@]2(C[C@@H]3C[C@@H](C/C=C(\C)C[C@@H](C)/C=C/C=C4\CO[C@@H]5[C@H](O)C(C)=C[C@@H](C(=O)O3)[C@]45O)O2)O[C@H](/C(C)=C/C(C)C)[C@H]1C [Moxidectin]	12.4 ± 0.18
NCCc1ccc(O)c(O)c1 [Dopamine HCl]	12.4 ± 0.15
CO/N=C(\C(=O)N[C@@H]1C(=O)N2C(C(=O)OC(C)OC(C)=O)=C(COC(N)=O)CS[C@H]12)c1ccco1 (stereo not given in full) [Cefuroxime axetil]	12.59 ± 0.065
Cc1onc(-c2c(F)cccc2Cl)c1C(=O)N[C@@H]1C(=O)N2[C@@H]1SC(C)(C)[C@@H]2C(=O)O [Flucloxacillin sodium]	12.55 ± 0.1
Cc1c(-c2ccccc2)oc2c(C(=O)OCCN3CCCCC3)cccc2c1=O [Flavoxate HCl]	12 ± 0.18
Cc1onc(-c2ccccc2Cl)c1C(=O)N[C@@H]1C(=O)N2[C@@H]1SC(C)(C)[C@@H]2C(=O)O [Cloxacillin Sodium]	12.44 ± 0.058
O=C(O)c1cn(-c2ccc(F)cc2)c2cc(N3CCNCC3)c(F)cc2c1=O [Sarafloxacin HCl]	12.2 ± 0.18
OC(Cn1cncn1)(Cn1cncn1)c1ccc(F)cc1F [Fluconazole]	11.98 ± 0.059
COC(=O)C1=C(C)NC(C)=C(C(=O)OC(C)C)C1c1cccc2nonc12 (stereo not given) [Isradipine]	12.49 ± 0.11
CC(C)[C@H](N)C(=O)OCC(CO)OCn1cnc2c(=O)[nH]c(N)nc21 (stereo not given in full) [Valganciclovir HCl]	12.7 ± 0.14
CC[C@H]1OC(=O)[C@H](C)[C@@H](O[C@H]2C[C@@](C)(OC)[C@@H](O)[C@H](C)O2)[C@H](C)[C@@H](O[C@@H]2O[C@H](C)C[C@H](N(C)C)[C@H]2O)[C@](C)(O)C[C@@H](C)CN[C@H](C)[C@@H](O)[C@]1(C)O [Azathramycin]	12.5 ± 0.16
